Molecules are shown by their SMILES. Results filed as inconclusive are left out. A call without a number means that no potency is given here. Calls of active or inactive are those of the source. Calls follow the shape of the dose curve; as a rule, active = well fitted inhibition curve with a large enough effect; inconclusive = small, poorly fitted or top-dose-only effect; inactive = flat fitted curve, though single readings scatter.

A short description of the assay: Secondary qRT-PCR qHTS assay for selected Zika virus inhibitors. The conditions noted are these: Vero cells ZIKV infection, NS5 RNA qRT-PCR, 24 h; series mostly up to 32.6 µM. The source says: Assay Submitters (PI): Avindra Nath, Ph.D., National Institute of Neurological Disorders and Stroke (NINDS), Bethesda, MD Radhakrishnan Padmanabhan, Ph.D., Georgetown University (GU), Washington D.C. Zika Virus causes congenital defects, including microcephaly and is associated with Guillain-Barre syndrome, eningoencephalitis and myelitis in infected adult. […] Using a target-based approach, we hope to establish a screening paradigm to uncover novel, cell-active NS2B-NS3 protease (Zika Virus) specific inhibitors from NCATS' collection of small molecules using qHTS. […] Four assay panel was created to identify potential Zika Virus inhibitors. Namely, (1) GU unlinked NS2B-NS3 AMC tagged protease qHTS, (2) GU unlinked NS2B-NS3 Rhodamine tagged protease qHTS, (3) NINDS linked NS2B-NS3 AMC tagged protease qHTS, (4) NINDS linked NS2B-NS3 Rhodamine tagged protease qHTS. Inhibitors of the Zika virus primary screens are confirmed using qRT-PCR secondary assays, qRT-PCR mCherry orthogonal assay, and qRT-PCR viability counterscreen. Early Translation Branch (ETB) National Center for Advancing Translational Sciences (NCATS), Rockville, MD National Institute of Health (NIH), Bethesda, Maryland
384-well ZIKV qRT-PCR Assay: Vero cells were treated with the indicated compounds at different concentrations, infected with ZIKV (MOI=1) and incubated at 37 degrees C for 3 hours to permit virus invasion. After 3 hr, supernatant was removed, and cells were washed once to remove extracellular virus. After a further 21 hr incubation, infected cells were washed three times with cold PBS (4 degrees C). Plates were then process using the TaqmanGene Expression Cells-to-Ct Kit (ThermoFisher Scientific) following the manufactures protocol. Primers directed to the NS5 sequence (F-[…]; R-GCTCGGCCAATCAGTTCA) along with Taqman probe (FAM-[…]-BHQ; Biosearch Technologies) were used to quantify drug inhibition of viral load. Reactions were run at initial 95 degrees C for 10 min, then 40 cycles of 95 degrees C for 20 sec and 60 degrees C for 40 sec using a LightCycler 480 (Roche). Relative viral copy numbers were generated by normalizing to cells treated with vehicle.
In general terms: Real-time PCR tracks product formation cycle by cycle.
On to `O=C(Nc1ccc(Br)cc1)c1cc(Br)cc(Br)c1O`, for which the Potency was 22.4 µM (active).

Regarding `C[C@]12CC[C@@H]3c4ccc(OC(=O)N(CCCl)CCCl)cc4CC[C@H]3[C@@H]1CC[C@@H]2O`, the Potency result is “inactive”.

Turning to `CN(C)[C@@H]1C(=O)C(C(N)=O)=C(O)[C@@]2(O)C(=O)C3=C(O)c4c(O)cccc4[C@@](C)(O)[C@H]3C[C@@H]12`, the Potency result is “inactive”.

For `Oc1c(Cl)c(Cl)c(Cl)c(Cl)c1Cl`, the Potency result is “inactive”.

In the case of `CN(C)[C@@H]1C(=O)C(C(N)=O)=C(O)[C@@]2(O)C(=O)C3=C(O)c4c(O)ccc(Cl)c4[C@@](C)(O)[C@H]3C[C@@H]12`, the Potency result is “inactive”.

The values are drawn from PubChem BioAssay AID1347172 (National Center for Advancing Translational Sciences (NCATS), 2019).
